Data taken from the supplement of paper PMC8253809.
Where “and” joins values, the source holds several entries; their conditions need not be identical. Equal values may be shown once.

Columns and labels:
Experiment in all cases: growth inhibition (% activity, log2 RLU normalised to DMSO / staurosporine); higher = more growth inhibition
Conditions in all cases: 33 µM
[1] = test system: DIPGX29 (H3.3 K27M diffuse intrinsic pontine glioma line)
How it was run: (§1)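 Approved drugs were tested in triplicate at a single final concentration of about 33 μM for 7 days at 37 °C, 5% CO2, on pHGG cell lines and H9-derived neural stem cells. Readout was CellTiter-Glo luminescence, log2-transformed and scaled per plate to % activity between solvent and positive control wells. The median over replicates gives the growth-inhibition value.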

[2] = test system: DIPGX37 (H3.3 K27M diffuse intrinsic pontine glioma line)
How it was run: as §1

[3] = test system: DIPGX7 (H3.3 K27M diffuse intrinsic pontine glioma line)
How it was run: as §1

[4] = test system: DIPGX9 (diffuse intrinsic pontine glioma line)
How it was run: as §1

[5] = test system: HGGX39 (paediatric high-grade glioma line)
How it was run: as §1

[6] = test system: HGGX6 (H3.3 G34R paediatric high-grade glioma line)
How it was run: as §1

[7] = test system: HNSC
How it was run: as §1

[8] = test system: SUDIPGIV (diffuse intrinsic pontine glioma line)
How it was run: as §1

[9] = test system: SUDIPGVI (diffuse intrinsic pontine glioma line)
How it was run: as §1

[10] = test system: SUDIPGXIII (diffuse intrinsic pontine glioma line)
How it was run: as §1

Structure (SMILES)	growth inhibition [1]	growth inhibition [2]	growth inhibition [3]	growth inhibition [4]	growth inhibition [5]	growth inhibition [6]	growth inhibition [7] [%]	growth inhibition [8]	growth inhibition [9]	growth inhibition [10]
CN1[C@@H]2CC[C@H]1C[C@@H](OC(c1ccccc1)c1ccccc1)C2	4.24%	-1.03%	6.35%	2.77%	6.58%	5%	9.97	2.1%	3.58%	0.606%
CN1c2cc(O)c(N=NC(N)=O)cc2CC1S(=O)(=O)O (stereo unspecified)	-0.566%	-0.439%	-0.368%	-0.808%	-0.659%	0.668%	-5.18	-0.34%	0.422%	-12.4%
Cc1ccc2c(Cl)cc(Cl)c(O)c2n1	8.88%	2.78%	3.99%	8.04%	4.68%	3.09%	46	5.39%	5.64%	3.89%
CN(C)[C@@H](CCOc1cccc2ccccc12)c1ccccc1	10.6%	0.861%	6%	3.36%	5.09%	0.0424%	67.5	3.4%	-2.24%	0.415%
C[C@]12CC[C@@H]3c4ccc(O)cc4CC[C@H]3[C@@H]1CCC2=O	0.142%	1.98%	2.55%	1.67%	3.84%	0.36%	1.29	1.87%	0.844%	-0.509%
O=c1[nH]c(=O)n([C@H]2C[C@H](O)[C@@H](CO)O2)cc1F	18.6%	6.96%	12.8%	10.7%	10.9%	14.3%	67.3	26.2%	4.66%	6.72%
N=C(N)NC(=O)c1nc(Cl)c(N)nc1N	1.79% and -1.36%	1.85% and 0.649%	1.7% and 0.904%	2.64% and 0.337%	2.38% and 4%	-0.794% and 0.512%	–	7.17% and 6.85%	2.25% and 2.53%	-0.984% and -0.159%
CCN(CC)CC#CCOC(=O)C(O)(c1ccccc1)C1CCCCC1 (stereo unspecified)	7.11% and -0.14%	-0.636% and -1.02%	8.09% and 5.01%	1.99% and -2.12%	4.03% and -0.183%	1.74% and -0.191%	–	3.76% and -2.81%	-0.8% and -5.89%	1.45% and 2.55%
NS(=O)(=O)c1cc2c(cc1Cl)N=CNS2(=O)=O	-2.49%	-1.85%	0.251%	-2.53%	-3.41%	-3.61%	-4.62	-3.95%	-5.67%	0.373%
CCOCC(O)COc1ccc(NC(=O)CC[S+](C)C)cc1 (stereo unspecified)	-1.2%	-0.984%	-0.388%	0.757%	-1.5%	-2.39%	-2.31	-1.12%	-0.872%	0.764%
CS(=O)(=O)CCNCc1ccc(-c2ccc3ncnc(Nc4ccc(OCc5cccc(F)c5)c(Cl)c4)c3c2)o1	6.23% and 13.7%	3.79% and 6.67%	8.64% and 16.6%	4.74% and 6.77%	7.08% and 12.7%	3.29% and 14.5%	–	3.14% and -0.238%	-6.01% and 3.84%	0.448% and 1.79%
Cc1cc(=O)[nH]c(=S)[nH]1	0.66%	-0.151%	2.93%	1.41%	3.23%	0.504%	4.39	2.24%	4.36%	1.21%
C=C1/C(=C\C=C2/CCC[C@]3(C)[C@@H]([C@H](C)CCCC(C)(C)O)CC[C@@H]23)C[C@@H](O)C[C@@H]1O	2.73%	4.49%	6.36%	1.22%	5.14%	4.52%	2.64	9.51%	2.83%	-1.15%
CC(C(=O)O)c1ccc(C(=O)c2cccs2)cc1 (stereo unspecified)	-1.23%	-0.791%	-0.391%	-0.699%	-0.848%	1.96%	-0.802	-4.32%	0.938%	-0.105%
CC(=O)OCC(=O)[C@@]12N=C(C)O[C@@H]1C[C@H]1[C@@H]3CCC4=CC(=O)C=C[C@]4(C)[C@H]3[C@@H](O)C[C@@]12C	2.06%	0.767%	0.297%	4.71%	3.17%	0.221%	1.26	-3.7%	-1.31%	-1.39%
CCOc1nc2cccc(C(=O)OC(C)OC(=O)OC3CCCCC3)c2n1Cc1ccc(-c2ccccc2-c2nn[nH]n2)cc1 (stereo unspecified)	-1.79%	-1.28%	-1.84%	-0.119%	-0.661%	0.0529%	-2.55	-3.13%	-3.95%	-0.781%
NNc1nncc2ccccc12	-0.649%	0.926%	-0.1%	1.44%	2.03%	0.883%	-1.94	2.81%	-2.33%	-0.215%
Nc1[nH]cnc2ncnc1-2	-2.79% and 0.888% and 0.703%	-2.72% and -1.28% and 1.74%	-0.783% and 2.97% and -0.884%	-3.07% and 2.41% and -1.07%	-1.64% and 3.54% and 2.19%	-4.48% and -0.101% and -1.37%	–	-2.98% and 0.339% and 0.701%	-1.95% and 3.66% and 1.39%	-0.991% and 0.292% and 0.516%
Nc1nc(Cl)nc2c1ncn2[C@@H]1O[C@H](CO)[C@@H](O)[C@@H]1F	14.6%	9.43%	17.6%	43.6%	20%	12.5%	64.4	45%	2.3%	14.3%
CC1(C(=O)O)CCC2(C)CCC3(C)C(=CC(=O)C4C5(C)CCC(OC6OC(C(=O)O)C(O)C(O)C6OC6OC(C(=O)O)C(O)C(O)C6O)C(C)(C)C5CCC43C)C2C1 (stereo unspecified)	-2.43%	0.376%	-1.5%	-0.788%	-1.63%	-0.137%	-2.93	-1.58%	-3.15%	0.0626%
CCCCc1nc(Cl)c(CO)n1Cc1ccc(-c2ccccc2-c2nnn[nH]2)cc1	1.53%	-1.24%	-0.599%	0.985%	0.264%	1.5%	2.21	0.0281%	1.16%	0.404%
C[N+]1(C)[C@@H]2C[C@@H](OC(=O)C(O)(c3cccs3)c3cccs3)C[C@H]1[C@@H]1O[C@@H]12	-2.02%	-0.731%	-2.26%	-2.3%	-2.1%	-0.274%	-3.15	-1.02%	-2.31%	0.889%
